# Only some compounds are listed: those with a hit (about 3% of all), similar ones and a draw of the others.
# DRD3 agonist = qHTS of D3 Dopamine Receptor Agonist: qHTS. D(3) dopamine receptor (Homo sapiens), P35462. D3R DiscoveRx beta-arrestin cells, luminescence, 90 min. max activation, %. 410,000 compounds, 0.58% hits. AID 652048, 2013; in the data active means max activation above about 30%; further: 0% is about no effect
# Target sequence (P35462 whole entry, looked up): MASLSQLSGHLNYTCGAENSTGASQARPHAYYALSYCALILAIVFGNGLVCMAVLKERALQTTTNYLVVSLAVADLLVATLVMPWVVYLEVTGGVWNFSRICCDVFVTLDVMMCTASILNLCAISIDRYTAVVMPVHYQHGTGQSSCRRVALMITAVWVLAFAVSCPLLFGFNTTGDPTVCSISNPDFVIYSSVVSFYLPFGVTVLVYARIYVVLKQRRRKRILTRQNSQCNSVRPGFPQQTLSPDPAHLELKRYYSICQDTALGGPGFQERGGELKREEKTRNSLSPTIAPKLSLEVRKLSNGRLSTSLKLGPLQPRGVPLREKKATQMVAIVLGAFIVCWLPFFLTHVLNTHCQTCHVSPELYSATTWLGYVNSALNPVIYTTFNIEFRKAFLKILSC
#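 Agonist-mode cell screen: cells plated at 1500/well and incubated overnight at 37 °C, then exposed to library compounds for 90 min at 37 °C. Detection reagent was added for 30–60 min at room temperature, and luminescence was read.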
# DRD3 antagonist = qHTS of D3 Dopamine Receptor Antagonist: qHTS | D(3) dopamine receptor (Homo sapiens), P35462 | D3R cells, DiscoveRx beta-arrestin luminescence, antagonist mode; hits give low values | 360,000 compounds, 2.5% hits | AID 652054, 2013 | max response, negative = inhibition, %; in the data active means max response below about -50%; inconclusive means no clear call, values can overlap the other calls; further: on the % scale 0 is the no-effect control and ±100 the full control effect
#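 Cells plated overnight at 1500 cells/well, then exposed to library compounds with dopamine controls for 90 minutes at 37 degrees C. DiscoveRx reagent added for 30–60 minutes at room temperature; luminescence read, quantitative HTS format.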
# GRP78 ERSR act = qHTS for Inducers of the Endoplasmic Reticulum Stress Response (ERSR) in Human Glioma: qHTS | U87-MG GRP78 promoter luciferase reporter, 16 h | Potency, µM, for the others: at the highest dose activation, hits mostly activators | 420,000 compounds, 0.02% hits; further: potency means the concentration at half of the fitted maximal effect; series mostly up to about 76 µM; % of control where 0% means no effect; nearly all actives have a fitted effect of over 35% in size
#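 Stably transfected U87-MG human glioma cells carrying a GRP78-based luminescent sensor were seeded at 1000 cells/well, pin-dosed with compounds and incubated 16 h. Luciferase reagent was then added, and end-point luminescence was read after 10 min at room temperature.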
# Nrf2 ARE act = qHTS of Nrf2 Activators; AID 624171, 2012; 410,000 compounds, 0.31% hits; AREc32 ARE-luciferase reporter (MCF7-derived line), luminescence, 24 h; Potency, µM (top dose mostly 46.1 µM), for the others: at the top dose activation, usual class: activators; further: potency means the concentration at half of the fitted maximal effect; % of control where 0% means no effect; nearly all actives have a fitted effect of over 65% in size
#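 Each well held 1000 AREc32 cells, which were incubated with compound for 24 hr at 37 deg C after overnight attachment, and ARE reporter activity was quantified by firefly luciferase luminescence.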
# * marks the source's active call; other numbers are inactive results; ? = inconclusive; . = not tested or not shown. Unless noted, the call rests on the fitted dose curve; in most records, active means well fitted curve in the direction sought with a large enough effect; inconclusive means small, poorly fitted or top-dose-only effect, or another doubt; inactive means no such curve, though single readings can be large; an effect the other way counts as inactive or inconclusive.
SMILES,DRD3 agonist,DRD3 antagonist,GRP78 ERSR act,Nrf2 ARE act
COc1ccccc1N1CCN(CCc2ccccc2)CC1,-1,-104*,-2%,1%
CC12CCCCC1=[N+]([O-])CN2O (stereo not drawn),1,-62*,-3%,-1%
OC(c1ccccc1)(c1ccccc1)C1CN2CCC1CC2 (stereo not drawn),0,-70*,-3%,0%
CCCCc1ccc2[nH]cc(CCN)c2c1,65*,-1,-4%,5%
CCN1/C(=C\C=C\C2=[N+](CC)c3ccccc3C2(C)C)C(C)(C)c2ccccc21,-12,-96*,-14%,-4%
CC(Cc1ccccc1)[n+]1cc(/N=C(\[O-])Nc2ccccc2)on1 (stereo not drawn),1,-54*,-3%,1%
O=C1[O][Sb-]23[O]C(=O)C([O]2)C2[O][Sb-]4([O]C(=O)C([O]4)C1[O]3)[O]C2=O,.,.,-11%,.
O=c1[nH]c2ccccc2n1C1CCN(Cc2ccc(-c3nc4ccc(F)cc4nc3-c3ccccc3)cc2)CC1,-19,-96*,.,-1%
CN1CCN(c2ccc([N+](=O)[O-])c(NCC3CCCO3)c2)CC1 (stereo not drawn),44*,0,2%,2%
O.O.O.O=C([O-])C(O)C(O)C(=O)[O-].O=C([O-])C(O)C(O)C(=O)[O-].[K+].[K+].[Sb].[Sb] (stereo not drawn),-11,.,.,.
COc1ccc(CC(=O)N2CCN(C)CC2)cc1,6,?,0%,0%
COC(=O)C1=C(c2ccc(OCc3ccccc3)cc2)C[C@@H]2CC[C@H]1N2C(=O)NCCN1CCOCC1,-5,-10,-3%,0%
O=C(CCS(=O)(=O)c1ccc(Br)cc1)N1CCC2(CC1)OCCO2,-2,-14,0%,4%
COC(=O)C1=C(c2ccc(OCc3ccccc3)cc2)C[C@@H]2CC[C@H]1N2C(=O)NC1CCN(Cc2ccccc2)CC1,-33,-94*,-3%,-2%
C[C@@H]1O[C@@H](O[C@@H]2C=C3CCC4C(CC[C@]5(C)[C@@H](c6ccc(=O)oc6)CC[C@]45O)[C@@]3(C)CC2)[C@H](O)[C@H](O)[C@H]1O (stereo partly drawn),16,130,-6%,-2%
CSc1nc(N2CCN(C)CC2)c2ccccc2n1,-10,-16,-2%,1%
CCN(CC)c1ccc(/C=C/[N+](=O)[O-])cc1,-2,-14,0%,1%
CCn1nc(-c2cccs2)nc2c(=O)n(C)c(=O)nc1-2,-16,-81*,-17%,-4%
Cc1ccsc1C(=O)C1CCCN(Cc2cnc(N3CCCC3)s2)C1 (stereo not drawn),-17,-79*,-3%,10%
Oc1ccc2c3c1O[C@H]1[C@@H](O)C=C[C@H]4[C@H](C2)NCC[C@@]341,10,.,.,.
CCOP(=S)(OCC)Oc1ccc(Cl)cc1Cl,.,.,-1%,.
CC12CCC(=O)CC1CCC1C2CCC2(C)C1CCC2(C)O (stereo not drawn),.,.,-4%,.
CCN1CCN(Cc2cc(Br)cc(OC)c2O)CC1,-38,-53*,-4%,2%
CCOC(=O)c1cccc(C2=C(CNC(C)=O)[C@H]3CC[C@@H](C2)N3Cc2ccccc2)c1,-7,-9,-5%,1%
OC(COCc1ccc(Cl)cc1)CN1CC=C(c2ccccc2)CC1 (stereo not drawn),34*,?,-2%,4%
SMILES,DRD3 agonist,DRD3 antagonist,GRP78 ERSR act,Nrf2 ARE act
CCn1c(O)c(N=Nc2ccc(S(=O)(=O)N3CCOCC3)cc2)c(=O)n(CC)c1=S,-5,-71*,0%,1%
COc1nn(CSP(=S)(OC)OC)c(=O)s1,5,.,-5%,.
O=C(c1cc(F)ccc1F)C1CCCN(CCCc2ccccc2)C1 (stereo not drawn),-15,-74*,-4%,0%
COc1ccc(CN(CCc2c[nH]c3ccccc23)Cc2ccc(OC)cc2)cc1,-8,-50*,3%,8%
COc1ccccc1N1CCN(Cc2ccc(Br)cc2)CC1,-5,-110*,-3%,0%
Oc1ccc2c3c1O[C@H]1c4[nH]c5c(c4C[C@@]4(O)[C@@H](C2)N(CC2CC2)CC[C@]314)C[C@]1(O)[C@H]2Cc3ccc(O)c4c3[C@@]1(CCN2CC1CC1)[C@@H]5O4,.,.,-2%,.
O=C1OC2(c3cc(Br)c(O)cc3Oc3c2cc(Br)c(O)[c]3[Hg])c2ccccc21 (stereo not drawn),3,.,.,.
c1ccc2c(CN3CCN(C4CCCCC4)CC3)c[nH]c2c1,-13,-67*,-3%,3%
COC(=O)C1=C(c2ccc(OC)c(OC)c2)C[C@@H]2CC[C@H]1N2C(=O)N1CCC(C)CC1,-14,?,-3%,0%
c1ccc(C(OCCN2CCNCC2)c2ccccc2)cc1,-1,-68*,-5%,3%
CC(C)CCC(=O)O[C@H]1CC[C@H]2[C@@H]3CCC4=CC(=O)CC[C@]4(C)[C@H]3CC[C@]12C,9,.,.,.
Cc1ccc(O)c(C(=O)c2cc(C(=O)NCc3ccccc3)c(=O)n(Cc3ccccc3)c2)c1,-24,-69*,-4%,3%
Clc1ccc2[nH]c3c(c2c1)CCNC3,-17,-70*,-3%,0%
Fc1ccc(CCNCc2cccc(Cl)c2)cc1,-29,-56*,-3%,3%
CCn1c(O)c(N=Nc2cccc(S(=O)(=O)N3CCOCC3)c2)c(=O)n(CC)c1=S,4,-7,-2%,2%
O=C(c1ccc(CS(=O)(=O)c2ccccc2)o1)N1CCC2(CC1)OCCO2,34*,9,-2%,0%
O=S(=O)(O)C(F)(F)C(F)(F)C(F)(F)C(F)(F)C(F)(F)C(F)(F)C(F)(F)C(F)(F)F,-15,.,-3%,.
O=[N+]([O-])c1ccc(NC2CCN(Cc3ccccc3)CC2)c2ccncc12,-25,-74*,-5%,0%
CC(=O)/C=C/c1ccccc1,3,18,-1%,-3%
Cc1ccc(S(=O)(=O)Nc2cc(C(=O)N3CCC4(CC3)OCCO4)ccc2N2CCCCC2)cc1,-7,-54*,5%,3%
CCOc1cc(OP(=S)(OC)OC)nc(CC)n1,.,.,-1%,.
C/C=C1\CN2[C@H]3C[C@@]45c6ccccc6N(C)[C@H]4[C@@H]2CC1C3[C@H]5O (stereo partly drawn),-56,-63*,-2%,4%
Cc1occc1C(=O)Nc1ccccc1,.,.,2%,.
COc1ccccc1CN1CCNCC1,-5,-6,-1%,0%
O=C(c1ccc(CNS(=O)(=O)c2ccccc2)cc1)N1CCC2(CC1)OCCO2,0,-53*,2%,-1%
COc1ccccc1CC(=O)N1CCN(CCc2ccccc2)CC1,-11,-15,3%,0%
COc1ccccc1CN1CCN(C(=O)COc2ccccc2)CC1,1,-81*,-4%,0%
COc1cccc(C2(O)CCN(Cc3ccncc3)CC2)c1,-14,-62*,-2%,0%
